# Compounds without any hit were thinned out: in the full panel of roughly 79,000, 15% have a hit. Unmarked numbers belong to inactive results. Activity calls are given as the source filed them. Cut-off read from the data, not from the text of the source: active = growth inhibition above about 70%; inactive = the rest.
# Tests used:
# [1] = NCI Yeast Anticancer Drug Screen. Data for the rad52 strain (AID 147);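 note: 0% = growth of vehicle-treated control cultures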; details: S. cerevisiae rad52 mutant growth inhibition, hits give high values
# In short: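 Compounds are applied to a genetically defined yeast strain lacking normal DNA damage repair, and inhibition of growth is expressed relative to cultures given vehicle only.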
# [2] = NCI Yeast Anticancer Drug Screen. Data for the wt1 strain (AID 149);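 note: 0% = growth of vehicle-treated wt1 cultures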; details: S. cerevisiae wt1 strain (SPY 50644) growth inhibition, hits give high values
# In short: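 Using yeast strain wt1, compound-induced growth inhibition was determined against vehicle-treated cultures.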
# [3] = NCI Yeast Anticancer Drug Screen. Data for the rad50EPP+ strain (AID 151);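 note: 0% = growth of vehicle-treated control cultures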; details: S. cerevisiae rad50 mutant strain, hits give high values
# In short: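 Compounds were applied to the rad50EPP+ yeast strain, which bears a defined DNA repair alteration, and growth inhibition was determined relative to vehicle-treated cultures.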
# [4] = NCI Yeast Anticancer Drug Screen. Data for the mgt1 strain (AID 153); details: S. cerevisiae mgt1 mutant growth inhibition, hits give high values
# In short: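 Strain: mgt1 yeast, one of a set carrying defined DNA damage repair or cell cycle control alterations. Compound-treated growth compared with vehicle.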
# [5] = NCI Yeast Anticancer Drug Screen. Data for the rad50 strain (AID 155);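 note: 0% = growth of vehicle-only cultures of the same strain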; details: S. cerevisiae rad50 strain growth inhibition, hits give high values
# In short: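 Relative growth inhibition (compound vs vehicle) was measured in yeast with a defined repair-gene alteration.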
# [6] = NCI Yeast Anticancer Drug Screen. Data for the mec2-1 strain (AID 157); details: S. cerevisiae mec2-1 strain, hits give high values
# In short: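 Strain: mec2-1 (DNA repair/cell cycle alteration). Compound exposure, then growth measured; inhibition expressed relative to vehicle.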
# [7] = NCI Yeast Anticancer Drug Screen. Data for the rad14 strain (AID 159);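 note: 0% = growth of vehicle-treated control cultures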; details: S. cerevisiae rad14 strain growth inhibition, hits give high values
# In short: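 Screen for anticancer potential: a yeast strain altered in DNA damage repair is grown with compound, and reduced growth is quantified against vehicle controls.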
# [8] = NCI Yeast Anticancer Drug Screen. Data for the sgs1 mgt1 strain (AID 161);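 note: 0% = growth of cultures given vehicle only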; details: S. cerevisiae sgs1 mgt1 strain, hits give high values
# In short: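 Mutant yeast exposed to compound; growth scored against vehicle-only wells.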
# [9] = NCI Yeast Anticancer Drug Screen. Data for the CLN2oe strain (AID 163);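 note: 0% = growth of vehicle-only control cultures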; details: S. cerevisiae CLN2oe strain, hits give high values
# In short: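 Growth of a genetically modified yeast strain is measured after compound exposure and compared with cultures given vehicle alone.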
# [10] = NCI Yeast Anticancer Drug Screen. Data for the cln2 rad14 strain (AID 165);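 note: 0% = growth equal to vehicle treated cultures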; details: S. cerevisiae cln2 rad14 strain, hits give high values
# In short: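 Compounds are applied to the cln2 rad14 yeast strain, and growth is then compared with that of vehicle-treated cultures to give inhibition.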
# [11] = NCI Yeast Anticancer Drug Screen. Data for the bub3 strain (AID 167); details: S. cerevisiae bub3 mutant strain, hits give high values
# In short: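 Screening used yeast with an engineered genetic alteration affecting cell cycle control. Compound-exposed cultures were compared with vehicle cultures, and reduced growth was taken as inhibition.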
# [12] = NCI Yeast Anticancer Drug Screen. Data for the mlh1 strain (AID 171);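 note: 0% = growth of vehicle-treated control cultures of the same strain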; details: S. cerevisiae mlh1 strain growth inhibition, hits give high values
# In short: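 Growth of the mutant yeast strain after compound exposure, expressed as inhibition relative to vehicle-only controls.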
# [13] = NCI Yeast Anticancer Drug Screen. Data for the sgs1 strain (AID 173);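 note: 0% = growth of vehicle-only control cultures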; details: S. cerevisiae sgs1 mutant, hits give high values
# In short: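 Growth of a yeast strain bearing a defined genetic alteration is measured after compound treatment. Inhibition is expressed relative to vehicle-only controls.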
# [14] = NCI Yeast Anticancer Drug Screen. Data for the mlh1 rad18 strain (AID 175); details: S. cerevisiae mlh1 rad18 strain growth inhibition, hits give high values
# In short: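 Read-out is yeast growth inhibition, calculated against vehicle-only controls. The compound was applied to a strain engineered with DNA damage repair alterations.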
# [15] = NCI Yeast Anticancer Drug Screen. Data for the rad18 strain (AID 177); details: S. cerevisiae rad18 mutant growth inhibition, hits give high values
# In short: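 Growth of the mutant yeast strain after compound exposure, normalised to vehicle-only cultures.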
# [16] = at 5.0 µM (retest, dose inferred, filed as 0.5)
# [17] = at 50.0 µM (retest, dose inferred, filed as 5.0)
structure (smiles),measurement,setting,value
S=c1[nH]nc(Nc2ccc(Cl)cc2)s1,growth inhibition,[1]; at 1.2 µM,-6%
same,growth inhibition,[1]; at 3.7 µM,-9%
same,growth inhibition,[1]; at 11.0 µM,1%
same,growth inhibition,[1]; at 33.0 µM,70% (active)
same,growth inhibition,[1]; at 100.0 µM,96% (active)
same,growth inhibition,[2]; at 1.2 µM,1%
same,growth inhibition,[2]; at 3.7 µM,4%
same,growth inhibition,[2]; at 11.0 µM,6%
same,growth inhibition,[2]; at 33.0 µM,36%
same,growth inhibition,[2]; at 100.0 µM,89% (active)
same,growth inhibition,[3]; at 1.2 µM,-2%
same,growth inhibition,[3]; at 3.7 µM,-10%
same,growth inhibition,[3]; at 11.0 µM,13%
same,growth inhibition,[3]; at 33.0 µM,27%
same,growth inhibition,[3]; at 100.0 µM,23%
same,growth inhibition,[4]; at 1.2 µM,-1%
same,growth inhibition,[4]; at 3.7 µM,-7%
same,growth inhibition,[4]; at 11.0 µM,-2%
same,growth inhibition,[4]; at 33.0 µM,-8%
same,growth inhibition,[4]; at 100.0 µM,19%
same,growth inhibition,[5]; at 1.2 µM,-7%
same,growth inhibition,[5]; at 3.7 µM,-13%
same,growth inhibition,[5]; [16],-150%
same,growth inhibition,[5]; at 11.0 µM,-10%
same,growth inhibition,[5]; at 33.0 µM,-17%
same,growth inhibition,[5]; [17],32%
same,growth inhibition,[5]; at 50.0 µM,92.8% (active)
same,growth inhibition,[5]; at 100.0 µM,42%
same,growth inhibition,[6]; at 1.2 µM,-1%
same,growth inhibition,[6]; at 3.7 µM,-1%
same,growth inhibition,[6]; [16],-49%
same,growth inhibition,[6]; at 11.0 µM,-6%
same,growth inhibition,[6]; at 33.0 µM,3%
same,growth inhibition,[6]; [17],93% (active)
same,growth inhibition,[6]; at 50.0 µM,91.8% (active)
same,growth inhibition,[6]; at 100.0 µM,91% (active)
same,growth inhibition,[7]; at 1.2 µM,-3%
same,growth inhibition,[7]; at 3.7 µM,1%
same,growth inhibition,[7]; at 11.0 µM,0%
same,growth inhibition,[7]; at 33.0 µM,46%
same,growth inhibition,[7]; at 100.0 µM,96% (active)
same,growth inhibition,[8]; [16],-61%
same,growth inhibition,[8]; [17],86% (active)
same,growth inhibition,[8]; at 50.0 µM,89% (active)
same,growth inhibition,[9]; at 1.2 µM,-7%
same,growth inhibition,[9]; at 3.7 µM,-7%
same,growth inhibition,[9]; at 11.0 µM,-13%
same,growth inhibition,[9]; at 33.0 µM,-11%
same,growth inhibition,[9]; at 100.0 µM,73% (active)
same,growth inhibition,[10]; [16],-55%
same,growth inhibition,[10]; [17],83% (active)
same,growth inhibition,[10]; at 50.0 µM,90.5% (active)
same,growth inhibition,[11]; at 1.2 µM,-3%
same,growth inhibition,[11]; at 3.7 µM,-1%
same,growth inhibition,[11]; [16],-67%
same,growth inhibition,[11]; at 11.0 µM,-7%
same,growth inhibition,[11]; at 33.0 µM,-10%
same,growth inhibition,[11]; [17],38%
same,growth inhibition,[11]; at 50.0 µM,88.8% (active)
same,growth inhibition,[11]; at 100.0 µM,9%
same,growth inhibition,[12]; at 1.2 µM,-7%
same,growth inhibition,[12]; at 3.7 µM,-2%
same,growth inhibition,[12]; at 11.0 µM,-4%
same,growth inhibition,[12]; at 33.0 µM,8%
same,growth inhibition,[12]; at 100.0 µM,61%
same,growth inhibition,[13]; at 1.2 µM,-14%
same,growth inhibition,[13]; at 3.7 µM,-7%
same,growth inhibition,[13]; at 11.0 µM,2%
same,growth inhibition,[13]; at 33.0 µM,37%
same,growth inhibition,[13]; at 100.0 µM,91% (active)
same,growth inhibition,[14]; [16],-149%
same,growth inhibition,[14]; [17],19%
same,growth inhibition,[14]; at 50.0 µM,92.6% (active)
same,growth inhibition,[15]; at 1.2 µM,-3%
same,growth inhibition,[15]; at 3.7 µM,2%
same,growth inhibition,[15]; at 11.0 µM,-4%
same,growth inhibition,[15]; at 33.0 µM,38%
same,growth inhibition,[15]; at 100.0 µM,94% (active)
Fc1ccc(NC(=S)SCc2ccc3c(c2)OCO3)cc1F,growth inhibition,[1]; at 1.2 µM,15%
same,growth inhibition,[1]; at 3.7 µM,9%
same,growth inhibition,[1]; at 11.0 µM,71% (active)
same,growth inhibition,[1]; at 33.0 µM,98% (active)
same,growth inhibition,[1]; at 100.0 µM,97% (active)
same,growth inhibition,[2]; at 1.2 µM,6%
same,growth inhibition,[2]; at 3.7 µM,6%
same,growth inhibition,[2]; at 11.0 µM,66%
same,growth inhibition,[2]; at 33.0 µM,98% (active)
same,growth inhibition,[2]; at 100.0 µM,97% (active)
same,growth inhibition,[3]; at 1.2 µM,0%
same,growth inhibition,[3]; at 3.7 µM,27%
same,growth inhibition,[3]; at 11.0 µM,96% (active)
same,growth inhibition,[3]; at 33.0 µM,99% (active)
same,growth inhibition,[3]; at 100.0 µM,99% (active)
same,growth inhibition,[4]; at 1.2 µM,-3%
same,growth inhibition,[4]; at 3.7 µM,12%
same,growth inhibition,[4]; at 11.0 µM,61%
same,growth inhibition,[4]; at 33.0 µM,99% (active)
same,growth inhibition,[4]; at 100.0 µM,96% (active)
same,growth inhibition,[5]; at 1.2 µM,-9%
same,growth inhibition,[5]; at 3.7 µM,22%
same,growth inhibition,[5]; [16],23%
same,growth inhibition,[5]; at 11.0 µM,57%
same,growth inhibition,[5]; at 33.0 µM,99% (active)
same,growth inhibition,[5]; [17],97% (active)
same,growth inhibition,[5]; at 50.0 µM,92.2% (active)
same,growth inhibition,[5]; at 100.0 µM,98% (active)
same,growth inhibition,[6]; at 1.2 µM,-10%
same,growth inhibition,[6]; at 3.7 µM,2%
same,growth inhibition,[6]; [16],-7%
same,growth inhibition,[6]; at 11.0 µM,49%
same,growth inhibition,[6]; at 33.0 µM,99% (active)
same,growth inhibition,[6]; [17],99% (active)
same,growth inhibition,[6]; at 50.0 µM,91.7% (active)
same,growth inhibition,[6]; at 100.0 µM,98% (active)
same,growth inhibition,[7]; at 1.2 µM,-9%
same,growth inhibition,[7]; at 3.7 µM,20%
same,growth inhibition,[7]; at 11.0 µM,65%
same,growth inhibition,[7]; at 33.0 µM,99% (active)
same,growth inhibition,[7]; at 100.0 µM,94% (active)
same,growth inhibition,[8]; [16],31%
same,growth inhibition,[8]; [17],99% (active)
same,growth inhibition,[8]; at 50.0 µM,92.5% (active)
same,growth inhibition,[9]; at 1.2 µM,8%
same,growth inhibition,[9]; at 3.7 µM,28%
same,growth inhibition,[9]; at 11.0 µM,40%
same,growth inhibition,[9]; at 33.0 µM,99% (active)
same,growth inhibition,[9]; at 100.0 µM,98% (active)
same,growth inhibition,[10]; [16],21%
same,growth inhibition,[10]; [17],99% (active)
same,growth inhibition,[10]; at 50.0 µM,91.8% (active)
same,growth inhibition,[11]; at 1.2 µM,-19%
same,growth inhibition,[11]; at 3.7 µM,-11%
same,growth inhibition,[11]; [16],35%
same,growth inhibition,[11]; at 11.0 µM,42%
same,growth inhibition,[11]; at 33.0 µM,98% (active)
same,growth inhibition,[11]; [17],99% (active)
same,growth inhibition,[11]; at 50.0 µM,91.8% (active)
same,growth inhibition,[11]; at 100.0 µM,98% (active)

# — PubChem BioAssay (NCI)
